Hits are enriched below; roughly 7.9% of the tested compounds scored in any of these assays.
HT1080NT lethal = qHTS for induction of synthetic lethality in tumor cells producing 2HG: qHTS for the HT-1080-NT fibrosarcoma cell line; HT-1080-NT fibrosarcoma viability, CellTiter-Glo ATP luminescence, 48 h; Potency, µM (series often up to 46.1 µM), usual class: cytotoxic; 1.6% of 360,000 active;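 further: NT is the 2HG producing partner of a matched IDH1 knockdown line; nearly all actives have a fitted effect of over 55% in size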
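750 cells/well, RPMI + 5% FBS; 2 h settle, compound pin-transfer, 48 h at 37 degrees C. CellTiter-Glo 10 min RT, luminescence. Normalized to DMSO and media-only wells.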
KB-V1 MDR tox = qHTS assay for MDR1-selective chemotherapeutics: Primary screen using the drug-selected MDR subline cells KB-V1; KB-V1 MDR cells viability, CellTiter-Glo, 72 h; Potency, µM (titrated, usually from 46.1 µM), most hits filed as cytotoxic; 3.4% of 400,000 active; further: nearly all actives have a fitted effect of over 60% in size
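Cytotoxicity via CellTiter-Glo luminescence after 72 h compound exposure at 37 degrees C. Cells: drug-selected KB-V1 line, DMEM phenol-red free plus 10% FBS. Compounds tested at multiple concentrations; normalized data fitted to concentration-effect curves.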
MCF10A rerep = A quantitative high throughput screen for small molecules that induce DNA re-replication in MCF 10a normal breast cells; MCF 10A DNA re-replication, Hoechst nuclear intensity, 48 h; Potency, µM (highest dose often 46.1 µM), actives largely listed as activators; 2.9% of 350,000 active; AID 624296, 2012; further: nearly all actives have a fitted effect of over 50% in size
HT1080 IDH1KD tx = qHTS for induction of synthetic lethality in tumor cells producing 2HG: qHTS for the HT-1080-IDH1KD cell line; 2% of 360,000 active; Potency, µM (highest dose often 46.1 µM), actives largely listed as cytotoxic; HT-1080 IDH1 knockdown viability, ATP luminescence, 48 h
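HT-1080-IDH1KD cells (IDH1 knocked down), 750/well in RPMI with 5% FBS, treated with compound 48 h at 37 degrees C. Viability by CellTiter-Glo luminescence, normalised to DMSO and no-cell wells; concentration-response curves classed.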
KB-3-1 tox = qHTS assay for MDR1-selective chemotherapeutics: Primary screen using the parental adenocarcinoma cell KB-3-1. 1.4% of 400,000 active. Potency, µM (doses to about 46.1 µM), most hits filed as cytotoxic. KB-3-1 viability, CellTiter-Glo ATP luminescence, 72 h; further: nearly all actives have a fitted effect of over 60% in size
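Screening of KB-3-1 cells (DMEM, 10% FBS, phenol-red free) ran from lowest to highest compound concentration; after 72 h at 37 °C viability was read luminescently and curves fitted.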
SW480 rereplic = A quantitative high throughput screen for small molecules that induce DNA re-replication in SW480 colon adenocarcinoma cells; SW480 DNA re-replication, Hoechst DNA content imaging, 48 h; Potency, µM (doses to about 46.1 µM), most hits filed as activators; 1.8% of 340,000 active; AID 624297, 2012; further: nearly all actives have a fitted effect of over 55% in size
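Compounds, transferred as 23 nL by pin tool, were incubated with cells for 48 hr; DNA content per nucleus was then quantified by Hoechst staining and fluorescence plate imaging.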
Numbers stand for hits; 0 = inactive; ? = inconclusive; - = not tested or not shown; [ ] = another dose, or the depositor's remark. The call rests on the fitted dose curve; in most records, active means well fitted curve in the direction sought with a large enough effect; inconclusive means small, poorly fitted or top-dose-only effect, or another doubt; inactive means no such curve, though single readings can be large; an effect the other way counts as inactive or inconclusive.

SMILES	HT1080NT lethal	KB-V1 MDR tox	MCF10A rerep	HT1080 IDH1KD tx	KB-3-1 tox	SW480 rereplic
COc1cc(C(=O)OCc2ccc(C)cc2)cc(NC(=O)c2cccs2)c1OC	0	?	23µM	0	0	?
Nc1ccc(C(=O)N2N=C(c3ccccc3)CC2(O)C(F)(F)F)cc1 (stereo not given)	0	0	0	0	0	0
Cc1nn(-c2ccccc2)c(N)c1N=Nc1ccc(Cl)cc1	?	?	?	?	0	?
O=S(=O)(c1cccs1)N1CCN(CCOc2ccc(Cl)cc2)CC1	0	?	0	0	?	0
O=C(c1ccccc1)N1CCC(c2nc(-c3ccc(S(=O)(=O)NCC4CCCO4)cc3)no2)CC1 (stereo not given)	?	9.2µM	?	0	8.2µM	0
OC(CNCCc1ccc(C(F)(F)F)cc1)COc1cccc2ccccc12 (stereo not given)	0	?	21µM	0	0	16µM
O=C(Nc1ccn(Cc2cccc3ccccc23)n1)c1cccnc1	0	0	?	?	0	0
Cc1ccc(C#N)c(SCc2ccccc2F)n1	0	0	0	0	0	?
CC(C)(C)C1C/C(=C/c2ccccn2)C(=O)/C(=C/c2ccccn2)C1 (stereo not given)	0.73µM	?	?	0.65µM	?	0.41µM
Cc1[nH]c2ccccc2c1/C=N/NC(N)=S	0	0	0	0	0	0
N=C1SCC(=O)N1c1ncc(Cc2ccccc2Cl)s1	0	0	18.4µM	0	0	?
COC(=O)c1cc(-c2ccc(F)cc2)n(-c2ccccc2)n1	0	0	0	0	0	0
COc1cc2ccccc2cc1C(=O)N1CCc2ccccc21	?	0	16µM	?	?	?
Cc1cccc(C)c1NC(=O)CSc1nc2ccccc2c(=O)[nH]1	0	16.4µM	0	0	0	0
COC(=O)CCn1nc(-c2ccc(Cl)cc2)c2ccccc2c1=O	0	0	0	0	0	0
Fc1ccc(-c2nnc(SCc3ncc(-c4ccccc4)o3)n2CC2CCCO2)cc1 (stereo not given)	0	?	0	0	0	0
N=c1c2c(ncn1CCCO)Oc1ccc3ccccc3c1C2c1ccccc1 (stereo not given)	?	0	0	?	0	0
O=C(NCc1ccc(Cl)cc1)c1ccc(-c2ccccc2C(F)(F)F)o1	0	0	23µM	0	0	0
O=C(c1cc(COc2ccc(F)cc2Cl)on1)N1CCC(c2ccncc2)CC1	0	4.1µM	?	?	0	0
COc1ccc(N2CCN(S(=O)(=O)CCNC(=O)c3ccco3)CC2)cc1	0	0	0	0	0	0
Cc1ccc2occ(CN3CCN(c4ccccc4)CC3)c(=O)c2c1	0	23.1µM	?	?	0	0
COc1ccc(-c2cc(C(F)F)n3ncc(C(=O)N4CCc5ccccc5C4)c3n2)cc1	?	?	?	0	0	15µM
CS(=O)(=O)N1CCc2cc(S(=O)(=O)Nc3ccc4c(c3)OCCO4)ccc21	?	21µM	0	0	?	0
CCCn1c(NC(=O)c2ccc(Br)cc2)nc2ccccc21	0	0	0	0	0	0
C/C(N)=C(/C#N)C(=O)CSc1nc2ccccc2c(=O)n1CCCOC(C)C	0	0	0	0	0	0
SMILES	HT1080NT lethal	KB-V1 MDR tox	MCF10A rerep	HT1080 IDH1KD tx	KB-3-1 tox	SW480 rereplic
COc1ccc2nc(NC3=NC(c4ccccc4)CC(=O)N3)nc(C)c2c1 (stereo not given)	?	0	0	18.4µM	0	0
COc1cccc(N2CCN(C(=O)CCCCCNc3nc(=S)[nH]c4ccccc34)CC2)c1	0	10.3µM	0	?	0	?
Cc1ccc(C)c(NC(=O)COC(=O)CC2c3ccccc3CCN2S(=O)(=O)c2ccc(F)cc2)c1 (stereo not given)	0	21µM	0	0	0	0
CC(=O)N1c2ccc(S(=O)(=O)N3CCC(C(=O)Nc4ccc(C)cn4)CC3)cc2CC1C (stereo not given)	0	0	0	0	16µM	0
COc1c(/C=N/NC(=O)[C@H]2C[C@@H]2c2ccccc2)c(CCN(C)C(C)=O)cc2c1OCO2	0	0	0	0	0	0[9.22 µM]
COCCNC(=O)CC(NS(=O)(=O)c1ccc(NC(C)=O)cc1)C(C)C (stereo not given)	0	?	0	0	0	0
Cc1ccc(N(CC(=O)Nc2cc(Cl)ccc2Oc2ccccc2)S(C)(=O)=O)c(C)c1	0	?	?	0	?	0
O=[N+]([O-])c1ccc(S(=O)(=O)N2CCN(Cc3c[nH]c4ccccc34)CC2)cc1	0	21µM	0	0	0	0
COc1ccccc1N1CCN(C(=O)/C=C/c2cccc([N+](=O)[O-])c2)CC1	0	0	0	0	0	0
CN1c2ccccc2-c2nc3ccccc3n2C1c1cccs1 (stereo not given)	?	?	10µM	?	?	?
Cc1ccc(N(Cc2cc3cccc(C)c3[nH]c2=O)S(=O)(=O)c2ccccc2)c(C)c1	0	0	0	0	0	0
COc1ccc(CCNC(=O)C(=O)c2cn(CC(=O)N3CCCC3)c3ccccc23)cc1	0	0	-	0	0	-
COc1ccc(S(=O)(=O)N2CCCCC2c2cc(C(=O)NC(C)C)no2)cc1 (stereo not given)	0	0	-	0	0	-
Cc1ccc(C(=O)Nc2cc3ccccc3oc2=O)cc1	0	4.1µM	18µM	0	3.3µM	2.9µM
Cc1ccc(NC(=O)CS(=O)CC(=O)Nc2ccccc2-c2ccc(C)o2)cc1 (stereo not given)	0	0	0	?	0	0
CO/N=C/C(=N\Nc1ccc(C)cc1)C(=O)c1ccc(OC)cc1	?	4.6µM	2.6µM	2.9µM	5.2µM	?
Cc1ccc(-n2c(COc3ccccc3)nnc2SCC(=O)O)cc1	0	0	-	0	0	-
O=C(CSCCc1ccccn1)Nc1cccnc1	0	0	0	0	0	0
C[C@@H]1CCCCO[C@H](CN(C)C(=O)Nc2ccc3c(c2)OCO3)[C@@H](C)CN([C@H](C)CO)C(=O)c2cc(NS(=O)(=O)c3ccc(F)cc3)ccc2O1	0	0	-	0	?	-
COC(=O)CCC(C)N1CCC(Oc2ccc(C(=O)N3CCCC3)cc2)CC1 (stereo not given)	0	0	0	0	0	?
COC(=O)c1cc2c(ccn2-c2ccc(F)cc2)n1CC(C)C	0	0	23µM	0	0	?
O=C(NCc1ccccc1Br)c1cccc2c1C(=O)c1ccc(N3CCC(Cc4ccccc4)CC3)cc1S2(=O)=O	0	0	?	0	0	0

Screening data: PubChem, National Center for Advancing Translational Sciences (NCATS)
